Screening data from PubChem BioAssay.
The entries come from a sample that favours hits as a whole.
TDP1 cell CPT – DT40-hTDP1 cell growth loss with CPT; chicken DT40 Tdp1-/-;hTDP1 cells + 20 nM CPT, ATP luminescence, 48 h; Potency, µM (top dose mostly 46.2 µM), for inactives: at the highest dose activity change, negative = growth inhibition, usual class: inhibitors; hit rate 12% among 420,000; note: potency is the fitted concentration of half-maximal effect; nearly all actives have a fitted effect of over 55% in size
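Chicken DT40 Tdp1-/- cells complemented with human TDP1, 400 cells/well, exposed to compounds plus 20 nM camptothecin for at least 48 h at 37 C; viability read as ATP content by CellTiter-Glo luminescence.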
ALOX12 inh – ALOX12 (human) lipoxygenase inhibition | purified 12hLO, xylenol orange hydroperoxide absorbance | hit rate 1.1% among 580,000 | P18054 | Potency, µM (series often up to 108 µM), for the others: top-dose activity change, negative = inhibition, actives largely listed as inhibitors; note: potency is the fitted concentration of half-maximal effect
Target sequence (P18054 whole entry, looked up): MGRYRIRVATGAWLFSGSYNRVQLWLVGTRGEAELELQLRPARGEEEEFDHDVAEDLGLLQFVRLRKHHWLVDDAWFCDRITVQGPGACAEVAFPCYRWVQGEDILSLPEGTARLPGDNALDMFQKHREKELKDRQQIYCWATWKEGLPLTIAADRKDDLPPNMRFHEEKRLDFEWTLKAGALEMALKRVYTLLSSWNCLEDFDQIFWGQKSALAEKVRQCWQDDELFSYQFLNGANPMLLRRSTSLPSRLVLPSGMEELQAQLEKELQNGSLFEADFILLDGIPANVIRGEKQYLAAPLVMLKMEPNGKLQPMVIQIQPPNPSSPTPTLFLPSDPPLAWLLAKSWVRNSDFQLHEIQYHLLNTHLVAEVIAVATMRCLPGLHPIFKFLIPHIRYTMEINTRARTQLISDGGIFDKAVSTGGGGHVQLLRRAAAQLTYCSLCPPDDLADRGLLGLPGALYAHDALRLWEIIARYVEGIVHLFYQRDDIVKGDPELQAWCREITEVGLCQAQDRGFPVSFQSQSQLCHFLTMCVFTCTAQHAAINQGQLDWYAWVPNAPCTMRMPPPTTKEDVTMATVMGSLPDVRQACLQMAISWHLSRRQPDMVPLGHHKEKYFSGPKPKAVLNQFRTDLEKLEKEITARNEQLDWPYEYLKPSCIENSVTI
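Hydroperoxide product was detected by ferrous iron/xylenol orange as the 573 to 405 nm absorbance ratio. Arachidonic acid at 40 uM (final) was turned over for 30 min at room temperature by 150 nM human 12hLO, pH 7.0 Hepes buffer, after 15 min compound preincubation.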
HT1080-NT tox – kills 2HG-producing HT-1080-NT fibrosarcoma cells | HT-1080-NT fibrosarcoma viability, CellTiter-Glo ATP luminescence, 48 h | hit rate 1.6% among 360,000 | AID 686970 | Potency, µM (top dose mostly 46.1 µM), for inactives: at the top dose activity, negative = less viability, most hits filed as cytotoxic;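 note: NT is the 2HG producing partner of a matched IDH1 knockdown line; potency is the fitted concentration of half-maximal effect; 0% = DMSO-treated cells and -100% = media-only wells without cells; nearly all actives have a fitted effect of over 55% in size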
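Luminescent CellTiter-Glo readout after 48 hours of compound exposure at 37 degrees C defined viability of HT-1080-NT cells. Activity was normalized to DMSO wells and cell-free media wells; concentration-response curves were fitted and assigned curve classes.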
IL1B secr inh – blocks inflammasome-driven IL-1 beta release | THP-1 LPS/ATP IL-1B secretion, AlphaLISA, 16 h; stronger effect = lower value | activity change, % at 57.5 µM | hit rate 4.7% among 360,000 | AID 743279; in the data active = activity change below about -50%; inconclusive = mostly about -30% to -49%
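Secreted IL-1B measured by AlphaLISA bead assay after 16 h compound exposure of THP-1 cells; compounds (final up to 57.5 uM) added 1 h before LPS (250 ng/mL) and ATP (1.25 mM) stimulation; lower signal means less secretion.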
TDP1 cell noCPT – qHTS for Inhibitors of human tyrosyl-DNA phosphodiesterase 1 (TDP1): qHTS in cells in absence of CPT; hit rate 15% among 420,000; Potency, µM (doses to about 46.2 µM), for inactives: at the top dose activity change, negative = growth inhibition, actives largely listed as inhibitors; AID 686978, 2013; DT40 Tdp1-/- hTDP1 cells, no CPT, ATP luminescence, 48 h; note: potency is the fitted concentration of half-maximal effect; nearly all actives have a fitted effect of over 55% in size
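No-CPT arm: Tdp1-/-;hTDP1 DT40 cells (400/well) plus compounds, incubated ≥48 hr at 37 °C. Readout CellTiter-Glo luminescence.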
HT1080 IDH1KD tx – toxicity to HT-1080 IDH1 knockdown cells (counter line); HT-1080 IDH1 knockdown viability, ATP luminescence, 48 h; Potency, µM (series often up to 46.1 µM), without a hit: at the top dose activity, negative = toxicity, most hits filed as cytotoxic; hit rate 2% among 360,000; AID 686971;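 note: potency is the fitted concentration of half-maximal effect; 0% = DMSO wells and -100% = cell-free medium wells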
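Luminescent ATP read-out (CellTiter-Glo, 10 min at room temperature) after 48 h compound exposure at 37 °C gave viability of IDH1-knockdown HT-1080 cells. Activity was normalised to DMSO and cell-free wells, then fitted as concentration-response curves.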
* = called active by the depositor; ? = inconclusive; . = no result shown; ! = not confirmed by another sample; [ ] = dose if it differs, or a comment. Unless noted, calls come from the whole dose curve; as a rule, active = well fitted curve in the direction sought with a large enough effect; inconclusive = small, poorly fitted or top-dose-only effect, or another doubt; inactive = no such curve, though single readings can be large; an effect the other way counts as inactive or inconclusive. Unless noted, % is set by controls: 0 for no effect and ±100 for the full control effect.

SMILES	TDP1 cell CPT	ALOX12 inh	HT1080-NT tox	IL1B secr inh	TDP1 cell noCPT	HT1080 IDH1KD tx
Cc1ccc(-c2nc(-c3ccccn3)no2)cc1Cl	?	7.1%	?	17.4	11.6µM*	?
Cc1nnc(NC(=O)c2nc(S(=O)(=O)Cc3ccccc3C)ncc2Cl)s1	14.6µM*	-13.9%	18.4µM*	-94.0*	11.6µM*	?
CC(=O)N1CCc2nn(CC(=O)Nc3cccc(Cl)c3C)c(=O)cc2C1	.	12.7%	.	.	.	.
CCOc1ccc(-c2cc(-c3nc(-c4cccnc4)no3)[nH]n2)cc1	.	6.0%	.	.	.	.
O=C(N1CCOc2ccc(CN3CCc4ccccc4C3)cc2C1)C1(c2ccccc2)CC1	.	25.7%	.	.	.	.
CCN(CC(=O)Nc1ccccc1Br)Cc1nc2ccccc2c(=O)[nH]1	?	25.8%	-5.1%	-9.0	?	-5.9%
CCc1nc2ccc(C(=O)NCc3ccccc3OC)cn2c1N(C=O)CCC(C)C	23.1µM*	5.6%	4.7%	-8.5	16.4µM*	12.2%
COc1ccc(OC)c(NC(=O)Nc2nc(C(C)N)cs2)c1 (stereo unspecified)	-29.0%	-0.5%	-28.5%	-68.9*	?	-21.5%
O=C(c1cnc(Cc2c[nH]c3ccccc23)c(I)c1)N1CCN(Cc2ccccc2)CC1	.	-7.6%	.	.	.	.
O=C(c1ccncc1)N1CCC2(CC1)CCN(c1ccc(-c3ccccc3)cc1)CC2	6.51µM*	-26.2%[57.4 µM]	.	.	?	.
COc1cc(S(=O)(=O)N2CCN(Cc3ccc4c(c3)OCO4)CC2)c(C)cc1C	14.6µM*	34.7%	-22.0%	-20.4	?	-1.6%
CC(C)C/C(O)=C/c1nc2cc(Cl)ccc2oc1=O	?	?	?	1.1	?	?
COc1cccc(CC2(CO)CCN(C(=O)NC3CCCCC3)CC2)c1	23.1µM*	-0.9%	9.8%	18.2	-28.0%	14.7%
CCc1cc2cc(C(=O)N3CCN(c4ccccc4)CC3)sc2s1	-14.0%	6.3%	10.1%	12.4	?	9.7%
C=CC[C@H](CC(=O)N(CCO)Cc1ccccc1)C(=O)NCCOC(=O)[C@H](CC=C)CC(=O)OC(C)(C)C	16.4µM*	?	0.3%	-21.4	20.6µM*	-0.9%
CCOc1ccc(CN2CCN(c3ncnc4sccc34)CC2)cc1	.	10.7%	.	.	.	.
COc1ccc(NC(=O)c2cc3c(-c4ccccc4F)nn(C)c3s2)c(OC)c1	10.3µM*	2.4%	.	.	10.3µM*	.
COc1ccc(N2CCN(C(=O)CCCn3c(=O)[nH]c4ccsc4c3=O)CC2)cc1	-21.5%	10.5%[57.4 µM]	13.4%	-2.3	-13.4%	8.2%
O=S(=O)(c1ccccc1)N1CCC2(CCN(c3ccccc3)CC2)CC1	?	3.2%[57.4 µM]	.	.	?	.
[O-][n+]1ccccc1SSc1cccc[n+]1[O-]	0.106µM*	?	.	.	0.119µM*	.
CCOc1ccc(C(C)=O)cc1COC(=O)/C(=C\c1ccccc1)NC(C)=O	.	0.4%	.	.	.	.
CCOc1ccc(NC(=O)CSc2nccn2Cc2ccccc2OC)cc1	.	-8.7%	.	.	.	.
Cc1ccc(Cl)cc1-n1ncc2c(N3CCC(C)CC3)ncnc21	23.1µM*	-15.5%	.	.	9.2µM*	.
COc1cccc(-c2nn3c(CN4CCCCCC4)nnc3s2)c1	.	-28.3%	.	.	.	.
CCN(CC)c1ccc(/C=c2\sc3nnc(-c4ccccc4Cl)n3c2=O)cc1	?	24.5%[57.4 µM]	2.0%	0.0	?	1.2%
SMILES	TDP1 cell CPT	ALOX12 inh	HT1080-NT tox	IL1B secr inh	TDP1 cell noCPT	HT1080 IDH1KD tx
Cc1oc(-c2ccccc2)nc1CC(=O)N1CCC(C(N)=O)CC1	.	-12.3%	.	.	.	.
COc1ccc(S(=O)(=O)N2CCCCC2c2cc(C(=O)Nc3ccc(OC)cc3C)no2)cc1 (stereo unspecified)	16.4µM*	12.3%	-2.0%	9.1	18.4µM*	0.7%
[O-][n+]1ccccc1SCc1nc2ccccc2c2ccccc12	.	-25.4%	.	.	.	.
CCOC(=O)CSc1nc2c(c(=O)[nH]1)C(C)(CC)Cc1ccccc1-2 (stereo unspecified)	?	1.8%	?	73.0	16.4µM*	5.8µM*
C=CCC[C@H](CCCCC)OC(=O)/C=C/[C@H](O)[C@@H](O)C[C@H](O)CC=C	?	-10.5%	-21.3%	-21.0	25.9µM*	-29.0%
O=S(=O)(c1ccc(Br)cc1)N1CCN(c2cc(-c3ccccc3)nc3ncnn23)CC1	13µM*	-14.0%	13.4%	?	25.9µM*	-2.9%
CC(C)C[C@H]1CN=C(N(C)C)N1CCc1cccc(F)c1	-28.3%	1.4%	0.0%	-15.3	-28.8%	-1.8%
Cc1ccc(C2(c3ccccc3)NC(=O)N(CC(=O)N3CC(=O)Nc4ccccc43)C2=O)cc1C (stereo unspecified)	?	-9.5%	0.3%[9.24 µM]	0.0	23.1µM*	-21.5%
O=C(NC1CCN(Cc2ccccc2)CC1)c1cc2cc(Cl)ccc2[nH]1	.	-64.7%	.	.	.	.
Cc1ccc2cccc(NC(=O)C(C)(C)Oc3ccc(Cl)cc3)c2n1	.	6.5%	.	.	.	.
Cc1ccc(NC(=O)c2ncn(CCCNCCCN(C)C)n2)cc1C	?	-28.9%	-11.5%	0.0	?	-2.5%
CC1CCCN(C(C(=O)Nc2ccc3c(c2)OCO3)c2ccccc2)C1 (stereo unspecified)	14.6µM*	8.6%	-20.5%	23.6	16.4µM*	-5.7%
CCc1ccc(NC(=O)Cn2c(=O)n(-c3ccccc3)c(=O)c3ccc(C(=O)NCc4ccc5c(c4)OCO5)cc32)cc1	?	-23.3%	.	.	?	.
CN(C)c1ccc(C=c2c3ccccc3n3c2cc(-c2ccc(Cl)cc2)[n+]3C)cc1	4.11µM*	44.7µM*	?	-119.2*	4.61µM*	?
CC1Cc2cc(S(=O)(=O)N3CCC(C(=O)Nc4ccccn4)CC3)ccc2N1C(=O)C1CCC1 (stereo unspecified)	18.4µM*	-10.5%	?	?	20.6µM*	-27.6%
COCCNCCCCOc1ccc(Br)cc1C	?	?	?	-29.3	23.1µM*	-26.5%
Cc1ccc(SC(C)C(=O)Nc2c(C)cc(C)cc2C)cc1 (stereo unspecified)	.	-37.6%	.	.	.	.
Cc1ccc2cc(CCNC(=O)c3ccc(C)c([N+](=O)[O-])c3)c(=O)[nH]c2c1	20.6µM*	?	-3.5%	-21.3	?	-4.0%
Cc1ccc(NC(=O)C2=C(c3ccccc3)NC(=S)NC2c2ccc(C(C)(C)C)cc2)cc1 (stereo unspecified)	.	14.1µM*	.	.	.	.
